# Screening results: PubChem BioAssay, National Center for Advancing Translational Sciences (NCATS)
# HCMV antiviral – qHTS Assay for inhibitors of the human cytomegalovirus (HCMV); HFF cells, HCMV-luciferase reporter, 72 h; hits give low values; activity change, negative = inhibition, % at 57.5 µM; 410,000 compounds, 4.5% hits; in the data active = activity change below about -60%; inconclusive = no clear call, values can overlap the other calls; inactive = above about -39%
#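 Two compound doses tested in HFFs infected with HCMV-luciferase, MOI 1 PFU/cell, 72 h at 37C. Lysate luminescence read with OneGlo; data normalized against buffer-only and 10uM Salinomycin inhibitor controls.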
# Giardia FBPA inh – qHTS Assay for Inhibitors of Fructose-1,6-bisphosphate Aldolase from Giardia Lamblia; 290,000 compounds, 0.71% hits; A8B2U2; purified Giardia FBPA; Potency, µM (doses to about 59.6 µM), inactives show top-dose activity, negative = inhibition, hits mostly inhibitors; note: potency is the fitted concentration of half-maximal effect; nearly all actives have a fitted effect of over 55% in size
# Target sequence (A8B2U2 whole entry, looked up): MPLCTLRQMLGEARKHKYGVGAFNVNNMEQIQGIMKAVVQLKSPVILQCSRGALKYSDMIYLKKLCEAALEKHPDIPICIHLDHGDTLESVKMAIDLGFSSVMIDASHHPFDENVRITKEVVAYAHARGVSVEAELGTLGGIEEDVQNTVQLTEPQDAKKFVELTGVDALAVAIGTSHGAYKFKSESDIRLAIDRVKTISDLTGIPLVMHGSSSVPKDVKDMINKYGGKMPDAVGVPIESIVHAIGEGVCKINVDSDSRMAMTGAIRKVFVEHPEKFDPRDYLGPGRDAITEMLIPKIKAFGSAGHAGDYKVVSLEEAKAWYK
#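 Giardia FBPA (40 nM reagent) was preincubated 10 min at RT with compound (up to 57.5 uM final), then substrate plus GAPDH/TPI/NAD/arsenate coupling system with diaphorase/resazurin was added; resorufin fluorescence (525/598 nm) was read after 20 min.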
# Sm TGR inh – qHTS Assay for the Inhibitors of Schistosoma Mansoni Peroxiredoxins; Schistosoma mansoni thioredoxin glutathione reductase (TGR), Q962Y6; purified TGR, DTNB reduction, TNB absorbance 405 nm; Potency, µM (top dose mostly 114 µM), for the others: at the highest dose activity change, negative = inhibition, most hits filed as inhibitors; 360,000 compounds, 3% hits; note: potency is the fitted concentration of half-maximal effect; nearly all actives have a fitted effect of over 60% in size
#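 Kinetic colorimetric format: TGR-catalysed, NADPH-driven DTNB reduction monitored via TNB absorbance. Enzyme dispensed at 20 nM; compound exposure 15 min at room temperature before reaction start.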
# Pf growth 48h – Primary qHTS for delayed death inhibitors of the malarial parasite plastid, 48 hour incubation | Potency, µM (titrated, usually from 28.7 µM), for inactives: at the highest dose activity change, negative = inhibition, hits mostly inhibitors | AID 504832, 2011 | 310,000 compounds, 5.9% hits | P. falciparum luciferase growth in erythrocytes, 48 h; note: potency is the fitted concentration of half-maximal effect
#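 Erythrocytes infected with P. falciparum carrying an integrated firefly luciferase reporter (2% hematocrit, 0.1% parasitemia final) were exposed to compounds in RPMI 1640 with 0.5% Albumax at 37 C, 5% CO2. Growth inhibition was scored as reduced luminescence.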
# Pf growth 96h – Primary qHTS for delayed death inhibitors of the malarial parasite plastid, 96 hour incubation | Potency, µM (highest dose often 28.7 µM), for inactives: top-dose activity change, negative = inhibition, actives largely listed as inhibitors | 320,000 compounds, 6.9% hits | P. falciparum luciferase reporter growth, 96 h; note: potency is the fitted concentration of half-maximal effect
#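 Erythrocytes infected with luciferase-expressing P. falciparum were dispensed at 2% hematocrit and 0.05% parasitemia (final), then incubated with compounds 96 hours at 37 C in 5% CO2. Luminescence after detection reagent addition reported growth.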
# * = called active by the depositor; ? = inconclusive; . = no result given; [ ] = another dose, or the depositor's remark. Compounds with a hit are over-represented: about 14% of the library has one in this group of screens. Unless noted, calls come from the whole dose curve; as a rule, active = well fitted curve in the direction sought with a large enough effect; inconclusive = small, poorly fitted or top-dose-only effect, or another doubt; inactive = no such curve, though single readings can be large; an effect the other way counts as inactive or inconclusive. % is set by controls: 0 for no effect and ±100 for the full control effect.
SMILES,HCMV antiviral,Giardia FBPA inh,Sm TGR inh,Pf growth 48h,Pf growth 96h
CCCCn1c(O)c(N=NC(=O)c2ccncc2)c2cc(Br)ccc21,-26,-6%,5%,-16%,?
COc1ccc(/C=N/O)cc1COc1ccc(NC(C)=O)cc1,-3,-3%,-4%,7%,7.4µM*
COc1ccc(/C=N/NC(=O)c2ccncc2)cc1CSc1nc2ccccc2s1,-4,-13%,2%,-1%,?
O=C(c1ccco1)N1CCN(C(=O)c2cn(-c3ccccc3)nc2-c2ccc(F)cc2)CC1,22,.,-23%,-12%,-24%
COc1ccccc1S(=O)(=O)Cc1ccc(C(=O)NC(C)c2ccc3c(c2)OCCO3)o1 (stereo not given),-2,4%,40µM*,?,26%
Cc1ccc(OCCn2cncn2)c([N+](=O)[O-])c1,5,4%,13%,6%,?
CN1CCN(C(=O)C2=C[C@H](c3ccc4c(c3)OCO4)C[C@H](OCCCCO)O2)CC1,-16,.,.,.,.
Brc1ccc(-c2csc(NNC3=NCCCCC3)n2)cc1,?,?,-4%,10µM*,?
COc1ccc(/C=N/NC(=O)c2[nH]c3ccc(Cl)cc3c2-c2ccccc2)c(C(=O)O)c1OC,-99*,15%,-8%,.,4%
COc1cc(NC(=O)C2CCN(S(=O)(=O)c3ccc(N4CCCC4=O)cc3)CC2)cc(OC)c1,-28,.,-11%,-27%,9.3µM*
CCOc1ccc(CN2CCN(Cc3cccc4c3OCO4)CC2CCO)cc1 (stereo not given),-23,4%,0%,26%,?
Cc1csc(NC(=O)CSc2sc3c(O)cc(=O)[nH]c3c2C#N)n1,57,?,?,28%,2.1µM*
CC(C)CC(NC(=O)OC(C)(C)C)c1cn([C@@H](CCC(=O)OC(C)(C)C)C(=O)N2CCN(C(=O)OC(C)(C)C)CC2)nn1 (stereo not given in full),14,-5%,-16%,?,10µM*
CC1CCN(C2CC(=O)N(c3ccc(Br)cc3Br)C2=O)CC1 (stereo not given),-31,0%,20µM*,12%,59%
C=CCSc1nc2sc3c(c2c(=O)n1-c1ccccc1)CCN(C)C3,-17,-27%,-24%,?,0.59µM*
CN(CC(=O)Nc1ccc(Cl)c(C(F)(F)F)c1)C(=O)Cn1cc([N+](=O)[O-])ccc1=O,-8,.,-2%,16%,30%
Cc1[nH]n2c(=O)c3c(nc2c1-c1ccccc1)CCCC3,6,-1%,-13%,?,-13%
COc1cccc(N2CCN(C(=O)c3ccc4c(Cl)c5c(nc4c3)CCCC5)CC2)c1,-75*,.,-1%,.,.
C[C@H]1C[C@]2(O[C@@H]2C)C(=O)O[C@@H]2CCN(C)C/C=C(/COC(=O)[C@]1(C)O)C2=O,.,2%,.,.,.
CC1(Cc2ccccc2OC(F)(F)F)C(=O)Nc2cc(-c3ccccc3Cl)ccc21 (stereo not given),0,.,.,.,.
COCC1CCN(C(=O)c2ccc(OC)c(OC3CCN(C(C)C)CC3)c2)CC1,-19,.,-2%,14%,3.3µM*
Cc1ccc(-n2nnnc2Sc2nc([N+](=O)[O-])nn2C)c(C)c1,-70*,.,.,.,.
COc1ccccc1CN1C[C@@H]2C[C@@H](c3cccc(C)c3)N3CCC[C@@]23C1=O,-27,0%,1%,?,10µM*
CC(C)=CCC/C(C)=C/CO/N=C1/C[C@@H](O)[C@@H](O)[C@@H]2[C@@H]3C(=O)N([C@@H](C)c4ccccc4)C(=O)[C@H]3CC[C@@H]12,.,-3%[12.9 µM],.,.,.
CCCNc1nc(-c2ccccc2)c(C(=O)OCC)cc1C#N,?,12%,-3%,12µM*,0%
Cc1ccc(S(=O)(=O)N(CC(=O)N2CCCCCC2)c2ccccc2F)cc1,-62*,.,8%,-23%,?
O=C1c2cccnc2C(Nc2ccc(Br)cc2Br)N1Cc1cccs1 (stereo not given),.,-2%,-11%,?,6.6µM*
O=C(OCc1cc(=O)n2c(n1)sc1ccccc12)c1ccc(O)cc1,9,7%,-2%,74%,100%
CCCCC1CCC(C(=O)N(CCCC)c2c(N)n(CCCC)c(=O)[nH]c2=O)CC1 (stereo not given),-27,.,10%,-8%,?
